Hit rate of the full screen: of about 39,000 compounds, about 1,500 (3.8%) were called active. The sample holds actives, similar compounds and a random draw of the others, so the mix is not that of the screen.
test system: HSkMC (human skeletal muscle cells); assay: cytotoxicity call (relative viability < 0.9); conditions: 10 µM

Row | SMILES | cytotoxicity call
1 | COc1ccc(S(=O)(=O)Nc2ccc3c(c2)C(=O)N([C@@H](C)CO)C[C@@H](C)[C@@H](CN(C)S(C)(=O)=O)O3)cc1 | inactive
2 | COc1ccc(S(=O)(=O)Nc2ccc3c(c2)CC(=O)N([C@H](C)CO)C[C@H](C)[C@@H](CN(C)S(=O)(=O)c2ccccc2)O3)cc1 | inactive
3 | COc1ccccc1C#Cc1ccc2c(c1)O[C@H](CN(C)Cc1cccnc1)[C@@H](C)CN([C@@H](C)CO)S2(=O)=O | active
4 | Cc1ccc(S(=O)(=O)Nc2ccc3c(c2)CC(=O)N([C@H](C)CO)C[C@@H](C)[C@@H](CN(C)Cc2ccc(-c4ccccc4)cc2)O3)cc1 | active
5 | COc1ccc2c3c(n(c2c1)C)[C@@H](CO)N(C[C@]13CN(C1)C(=O)c1ccncc1)C(=O)C1CCOCC1 | inactive
6 | CC1=C(C)C(=O)C(CCCCCCCCCC[P+](c2ccccc2)(c2ccccc2)c2ccccc2)=CC1=O | active
7 | C[C@H](N)C(=O)N1CCc2ccccc2C1 | inactive
8 | CC(C)NC(=O)Nc1ccc2c(c1)CC(=O)N([C@H](C)CO)C[C@H](C)[C@H](CN(C)S(=O)(=O)c1cn(C)cn1)O2 | inactive
9 | C[C@@H]1CN([C@H](C)CO)C(=O)c2cc(NC(=O)Cc3cn(C)c4ccccc34)ccc2O[C@@H]1CN(C)Cc1ccc(C(=O)Nc2ccccc2N)cc1 | inactive
10 | C[C@H](CO)N1C[C@H](C)[C@H](CN(C)CC2CC2)Oc2c(NS(=O)(=O)c3ccccc3)cccc2C1=O | inactive
11 | COc1ccc(NC(=O)Nc2ccc3c(c2)C(=O)N([C@@H](C)CO)C[C@@H](C)[C@H](CN(C)C(=O)C2CCCCC2)OCCCC[C@H](C)O3)cc1 | inactive
12 | COc1ccccc1C(=O)Nc1ccc2c(c1)C(=O)N(C)[C@H]1CC[C@@H](CC(=O)NCc3ccc(Cl)c(Cl)c3)O[C@@H]1CO2 | active
13 | Cc1ccc(S(=O)(=O)Nc2ccc3c(c2)CC(=O)N([C@H](C)CO)C[C@H](C)[C@@H](CN(C)Cc2ccc(Cl)c(Cl)c2)O3)cc1 | inactive
14 | C[C@H](CO)N1C[C@H](C)[C@H](CN(C)S(=O)(=O)c2ccc(C(F)(F)F)cc2)OCc2ccccc2-c2c(n(C)c3ccccc23)C1=O | inactive
15 | Cc1noc(C)c1S(=O)(=O)Nc1ccc2c(c1)C(=O)N([C@H](C)CO)C[C@@H](C)[C@@H](CN(C)Cc1ccc(C(F)(F)F)cc1)OCCCC[C@H](C)O2 | inactive
16 | C[C@@H]1CN([C@H](C)CO)C(=O)c2cc(NC(=O)Nc3ccc4c(c3)OCO4)ccc2O[C@@H](C)CCCCO[C@@H]1CN(C)Cc1ccc(Cl)c(Cl)c1 | inactive
17 | COc1ccc(NC(=O)Nc2ccc3c(c2)C(=O)N([C@H](C)CO)C[C@H](C)[C@H](CN(C)Cc2ccc(Cl)c(Cl)c2)O3)cc1 | inactive
18 | COc1ccc([Si](C)(C)[C@@H]2[C@@H](CCO)O[C@]3(C(=O)N(Cc4ccc(N5C(=O)c6cccc7cccc5c67)cc4)c4ccccc43)[C@H]2C)cc1 | inactive
19 | C[C@@H]1CN([C@@H](C)CO)C(=O)Cc2cc(NC(=O)Nc3ccc(C(F)(F)F)cc3)ccc2O[C@H]1CN(C)S(C)(=O)=O | inactive
20 | C[C@@H]1CN([C@@H](C)CO)C(=O)c2cccc(NC(=O)c3ccc(-c4nccs4)cc3)c2O[C@H]1CN(C)Cc1ccc(Oc2ccccc2)cc1 | inactive

Row | SMILES | cytotoxicity call
21 | COc1oc(C(=O)NC2CCCCC2)c(-c2ccc(Cl)cc2)c1S(=O)(=O)c1ccccc1Cl | inactive
22 | O=C1N[C@@H](c2ccccc2)COCc2cn(nn2)CC[C@H](Cc2ccc(C(F)(F)F)cc2)C(=O)N[C@@H](c2ccccc2)COCc2cn(nn2)CC[C@@H]1Cc1ccc(C(F)(F)F)cc1 | inactive
23 | C[C@H](O)c1nc(=O)c2ccccc2[nH]1 | inactive
24 | C[C@@H]1CN([C@H](C)CO)S(=O)(=O)c2ccc(C#Cc3ccncc3)cc2O[C@H]1CN(C)C(=O)C1CCOCC1 | inactive
25 | CC(C)(C)[S@@](=O)N1Cc2cc(C(=O)NCc3ccccc3F)nc(-c3cccc(-c4cccnc4)c3)c2[C@H]1CCO | inactive
26 | C[C@H](CO)N1C[C@H](C)[C@@H](CN(C)C(=O)NC2CCCCC2)OCCCC[C@H](C)Oc2ccc(NC(=O)C3CCCCC3)cc2C1=O | inactive
27 | CO[C@H]1CN(C)C(=O)c2cc(NC(=O)NC3CCCCC3)ccc2OC[C@H](C)N(CCc2ccccc2)C[C@@H]1C | inactive
28 | COc1nc(N)nc2c1ncn2[C@@H]1O[C@H](CO)[C@@H](O)[C@@H]1O | inactive
29 | Cc1cccnc1[C@H](c1ccc(F)cc1)N(C)C(=O)C1CCN(CCOc2ccc(Cl)cc2Cl)CC1 | active
30 | C[C@@H]1CCCCO[C@H](CN(C)Cc2ccccc2)[C@H](C)CN([C@@H](C)CO)C(=O)c2cc(NC(=O)c3ccccc3)ccc2O1 | inactive
31 | C[C@H]1CN([C@@H](C)CO)C(=O)c2c(c3ccccc3n2C)-c2ccccc2CO[C@@H]1CN(C)C(=O)Nc1cccc(C(F)(F)F)c1 | inactive
32 | COc1ccc(NC(=O)Nc2ccc3c(c2)C(=O)N([C@H](C)CO)C[C@@H](C)[C@@H](CN(C)C(=O)NC(C)C)OCCCC[C@H](C)O3)cc1 | inactive
33 | C[C@H]1CN([C@@H](C)CO)C(=O)c2cccc(NC(=O)CCCCCC(=O)Nc3ccccc3N)c2O[C@H]1CN(C)Cc1ccc(-c2ccccc2)cc1 | inactive
34 | C[C@H](CO)N1C[C@H](C)[C@@H](CN(C)C(=O)Cc2ccccc2)Oc2ncc(C#CC3(O)CCCC3)cc2C1=O | inactive
35 | C[C@@H]1CCCCO[C@H](CN(C)C(=O)Nc2cccc3ccccc23)[C@@H](C)CN([C@H](C)CO)C(=O)c2cc(NC(=O)Nc3ccc(C(F)(F)F)cc3)ccc2O1 | inactive
36 | C[C@H]1CN([C@@H](C)CO)C(=O)c2cc(NC(=O)Cn3cnnn3)ccc2O[C@H]1CN(C)C(=O)Nc1ccccc1 | inactive
37 | O=C(Nc1cc(C(F)(F)F)cc(C(F)(F)F)c1)Nc1c(Br)cc(Br)cc1-c1nn[nH]n1 | inactive
38 | O=C(N[C@H](c1ccc(F)cc1)c1ccc2ccccc2n1)C1CCN(Cc2ccc3ccccc3n2)CC1 | inactive
39 | Cc1ccccc1S(=O)(=O)N1C[C@@H](O)COC[C@H]2O[C@H](CC(=O)N3CCOCC3)CC[C@@H]21 | inactive
40 | COc1ccc(CN(C)C[C@H]2OCCCC[C@@H](C)Oc3ccc(NC(=O)Nc4cccc5ccccc45)cc3C(=O)N([C@H](C)CO)C[C@@H]2C)cc1 | active

Row | SMILES | cytotoxicity call
41 | COc1ccc(NC(=O)N(C)C[C@H]2Oc3ccc(NC(=O)Nc4cccc5ccccc45)cc3C(=O)N([C@@H](C)CO)C[C@H]2C)cc1 | inactive
42 | C=CC[C@H](CC(=O)N(CCO)Cc1ccccc1)C(=O)NC[C@@H](OC(=O)[C@@H](CC=C)Cc1ccc(F)cc1)c1ccccc1 | inactive
43 | C[C@@H]1CN([C@H](C)CO)C(=O)c2cc(C#Cc3ccccc3F)cnc2O[C@H]1CN(C)C(=O)c1ccc2c(c1)OCO2 | inactive
44 | C[C@@H]1CN([C@@H](C)CO)S(=O)(=O)c2ccc(-c3cncnc3)cc2O[C@@H]1CN(C)C(=O)C1CCCCC1 | inactive
45 | Cc1ncc([N+](=O)[O-])n1C[C@@H](O)CCl | inactive
46 | C[C@@H]1CN([C@@H](C)CO)C(=O)c2cc(NC(=O)Nc3ccc(C(F)(F)F)cc3)ccc2O[C@@H](C)CCCCO[C@H]1CN(C)Cc1ccccc1 | active
47 | C[C@@H]1CN([C@H](C)CO)C(=O)c2cccc(NC(=O)Nc3cccc4ccccc34)c2O[C@H]1CN(C)C(=O)Nc1ccc(C(F)(F)F)cc1 | inactive
48 | C[C@@H]1CN([C@@H](C)CO)C(=O)c2cc(NC(=O)C3CCCCC3)ccc2O[C@@H]1CN(C)Cc1ccc(-c2ccccc2)cc1 | active
49 | C[C@@H]1CCCCO[C@@H](CN(C)Cc2ccc(Cl)c(Cl)c2)[C@H](C)CN([C@H](C)CO)C(=O)c2cc(NC(=O)Cc3ccccc3)ccc2O1 | active
50 | COc1ccc(S(=O)(=O)Nc2ccc3c(c2)C(=O)N([C@H](C)CO)C[C@H](C)[C@@H](CN(C)Cc2ccc(Cl)c(Cl)c2)OCCCC[C@@H](C)O3)cc1 | inactive
51 | C[C@@H]1CN([C@H](C)CO)C(=O)c2cccc(NC(=O)C3CCOCC3)c2O[C@@H]1CN(C)S(=O)(=O)c1cccs1 | inactive
52 | C[C@@H]1CN([C@H](C)CO)C(=O)c2cc(NC(=O)Nc3ccc(C(F)(F)F)cc3)ccc2O[C@@H](C)CCCCO[C@@H]1CN(C)CC1CCCCC1 | active
53 | COc1ccccc1-c1cccc(-c2nc(C(=O)NCc3ccncc3)cc3c2[C@@H](CCO)N([S@](=O)C(C)(C)C)C3)c1 | inactive
54 | Cc1noc(C)c1NC(=O)Nc1ccc2c(c1)C(=O)N([C@H](C)CO)C[C@H](C)[C@H](CN(C)Cc1ccc(Oc3ccccc3)cc1)O2 | inactive
55 | CC1=Nc2ccccc2NC(C)(C)C1 | inactive
56 | Cc1noc(C)c1NC(=O)Nc1ccc2c(c1)CC(=O)N([C@H](C)CO)C[C@H](C)[C@H](CN(C)C(=O)NC(C)C)O2 | inactive
57 | COc1ccc(S(=O)(=O)N(C)C[C@@H]2Oc3ccc(NS(=O)(=O)c4c(C)noc4C)cc3C(=O)N([C@H](C)CO)C[C@@H]2C)cc1 | inactive
58 | CCOC(=O)[C@H]1C/C=C/C[C@H](C(=O)OCC)C(=O)O[C@H]2[C@@H](OC)O[C@H](CO)[C@@H](OC(=O)Nc3ccc(Br)cc3)[C@@H]2OC1=O | active
59 | Cc1noc(C)c1NC(=O)Nc1cccc2c1O[C@@H](CN(C)C(=O)NC(C)C)[C@H](C)CN([C@H](C)CO)C2=O | inactive
60 | C[C@H]1CCCCO[C@@H](CN(C)C(=O)C2CCCCC2)[C@@H](C)CN([C@@H](C)CO)C(=O)c2cc(NC(=O)c3ccccc3)ccc2O1 | inactive

— the antibiotic and cytotoxicity screens of Wong et al. (2023)
